Results filed as inconclusive are left out. Values without a mark were called inactive. Calls come from the whole dose curve; as a rule, active = well fitted curve in the direction sought with a large enough effect; inconclusive = small, poorly fitted or top-dose-only effect, or another doubt; inactive = no such curve, though single readings can be large; an effect the other way counts as inactive or inconclusive.
Biological target: Aldehyde dehydrogenase, mitochondrial (Homo sapiens) (UniProt P05091)
Assay: qHTS for Inhibitors of the Aldehyde Dehydrogenase Family (ALDH2) Primary screen (AID 2061308);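 note: plate controls were vehicle for no effect and reference inhibitor for full effect; nearly all actives have a fitted effect of over 55% in size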
Details: ALDH2 enzyme inhibition qHTS, 1536-well; series mostly up to 56 µM; activity change, negative = inhibition: at the top concentration

SMILES	activity change, negative = inhibition
O=S(=O)(c1ccc2nc(Cl)c(Cl)nc2c1)N1CCN(S(=O)(=O)c2c(F)cccc2F)CC1	-1.77%
Cc1cc2c(s1)c1cnn(Cc3cccc4cccnc34)c(=O)c1n2C	-22.8%
COc1ccccc1C(=O)NCCc1nc2ccccc2n1CCOc1ccc(C)cc1	-2.39%
Nc1ccc(S(=O)(=O)N2CCN(S(=O)(=O)c3ccc4c(c3)OCCO4)CC2)cc1	7.79%
CCC(C)(CCN1CCOCC1)N(Cc1cc2ccccc2n(C)c1=O)C(=O)C1CCCCC1 (centres undefined)	12.9%
O=C(NCCc1ccccc1)C1CCN(c2nc(-c3ccc(Br)cc3)cs2)CC1	-9.98%
O=C1CCCC2=C1C(c1[nH]ncc1Cl)NC(=NCc1ccncc1)N2 (centres undefined)	1.46%
COc1cccc(C2c3c(ncn(-c4ccc(C#N)cc4)c3=N)Oc3ccc4ccccc4c32)c1 (centres undefined)	1.03%
Cc1cc(C)n2ncc(C(=O)Nc3cc(Cl)cc(Cl)c3)c2n1	20.2%
CN1CCN(c2nnc(NC(=O)Nc3ccc(Cl)c(Cl)c3)s2)CC1	6.1%
CC(=O)Nc1sc2c(c1-c1ccc3nonc3c1)CCNC2	-5.24%
CCOc1ccc(CCNC(=O)c2cc3sccc3n2CCN2CCOCC2)cc1OCC	3.16%
Cc1cc2c(s1)c1cnn(Cc3cc(F)cc(F)c3F)c(=O)c1n2C	8.56%
CN(C)CCNc1ncnc2ccc(-c3ccc4c(c3)OCO4)cc12	19.1%
Cc1ccc(-c2ccc(=O)n(CC(=O)NCCc3cnc[nH]3)n2)cc1	-1.28%
CC(C)CN1CCN(C(=O)COC(=O)c2ccc(S(C)(=O)=O)c([N+](=O)[O-])c2)CC1	-4.72%
Cc1ccc(OCCn2c(CCNC(=O)c3ccc(C(F)(F)F)cc3)nc3ccccc32)cc1	-10.8%
COCCNc1nc(C)nc2c1nc(-c1ccccc1)n2CCN(C)C	21.3%
COc1ccc(C2=Nn3c(nnc3-c3ccccc3Cl)SC2)cc1O[C@H]1CCOC1	9.94%
Nc1nc(NCc2ccc(-c3cccnc3)cc2)c2ccccc2n1	10.2%
Cc1c[nH]c2nccc(Oc3c(F)cc(Nc4cc(Cl)nc(N)n4)cc3F)c12	-12%
COc1ccc(-c2nnc3n2N=C(c2ccccc2OC)CS3)cc1OC	17.2%
Cc1cn([C@H]2C[C@H](N[S+](=O)([O-])Cc3ccccc3)[C@@H](CO)O2)c(=O)[nH]c1=O	9.93%
COc1cccc(C2c3c(ncn(-c4ccccc4)c3=N)Oc3ccc4ccccc4c32)c1OC (centres undefined)	6.78%

Biological target: Retinaldehyde dehydrogenase 3 (Homo sapiens) (UniProt P47895)
Assay: qHTS for Inhibitors of the Aldehyde Dehydrogenase Family (ALDH1A3) Primary screen (AID 2061315);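 note: plate controls were DMSO vehicle for no effect and reference inhibitor for full effect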
Details: ALDH inhibition qHTS; series mostly up to 56 µM; activity change, negative = inhibition: at the top concentration

SMILES	activity change, negative = inhibition
O=C(Nc1ccc([S+](=O)([O-])Nc2nccs2)cc1)c1ncn[nH]1	8.46%
Cc1cc2c(s1)c1cnn(Cc3cc(F)cc(F)c3)c(=O)c1n2C	-0.829%
Cn1nnnc1Sc1ncnc2scc(-c3ccccc3C#N)c12	6.41%
CC(=O)Nc1ccc(S(=O)(=O)N2CCN(S(=O)(=O)c3c(F)cccc3F)CC2)cc1	-13.4%
COc1ccc(C2=Nn3c(nnc3-c3ccccc3OC)SC2)cc1O[C@H]1CCOC1	1.72%
CCCn1c(C)nc2c(N3CCOCC3)nc(C)nc21	-5.59%
Cc1ccc(S(=O)(=O)N2CCN(c3nc(-c4ccco4)nc4ccccc34)CC2)cc1	20.7%
O=S(=O)(NCc1cccc2ccccc12)c1cc(Cl)c(Oc2cccc(N3CCNCC3)c2)s1	-2.94%
C[S+](=O)([O-])c1ccc(C(=O)OCC(=O)N2CCNC(=O)C2)cc1[N+](=O)[O-]	-6.74%
c1c[nH]c(CNc2ncnc3ccc(-c4ccoc4)cc23)n1	0.477%
Cc1cc(C)nc(NC(=S)N2CCN(c3cc(C(F)(F)F)nc(C)n3)CC2)c1	12.3%
CCOC(=O)C1CCN(C(=O)C(C)(C)NC(=O)Nc2cccc(OC)c2)CC1	-4.11%
Cc1ccc(S(=O)(=O)Nc2ccc(F)cc2C(=O)Nc2nc(-c3ccccc3)cs2)cc1	0.858%
Cn1c2cc(C(=O)O)sc2c2cnn(Cc3ccccc3F)c(=O)c21	-19.2%
O=C(OCC#CCSc1nnc(-c2cccc3ccccc23)o1)c1ccc(F)c(F)c1	8.12%
Cc1ccc(-c2cc(C(=O)Nc3cccc(Cl)c3)c3ccccc3n2)cc1C	1.19%
O=S(=O)(c1ccc2nc(Cl)c(Cl)nc2c1)N1CCN(S(=O)(=O)c2c(F)cccc2F)CC1	0.846%
Cc1cc2c(s1)c1cnn(Cc3cccc4cccnc34)c(=O)c1n2C	6.66%
COc1ccccc1C(=O)NCCc1nc2ccccc2n1CCOc1ccc(C)cc1	0.786%
Nc1ccc(S(=O)(=O)N2CCN(S(=O)(=O)c3ccc4c(c3)OCCO4)CC2)cc1	14.9%

SMILES	activity change, negative = inhibition
CCC(C)(CCN1CCOCC1)N(Cc1cc2ccccc2n(C)c1=O)C(=O)C1CCCCC1 (centres undefined)	-0.0938%
O=C(NCCc1ccccc1)C1CCN(c2nc(-c3ccc(Br)cc3)cs2)CC1	38.9%
O=C1CCCC2=C1C(c1[nH]ncc1Cl)NC(=NCc1ccncc1)N2 (centres undefined)	1.76%
COc1cccc(C2c3c(ncn(-c4ccc(C#N)cc4)c3=N)Oc3ccc4ccccc4c32)c1 (centres undefined)	-3.09%
Cc1cc(C)n2ncc(C(=O)Nc3cc(Cl)cc(Cl)c3)c2n1	7.81%
CN1CCN(c2nnc(NC(=O)Nc3ccc(Cl)c(Cl)c3)s2)CC1	-7.74%
CC(=O)Nc1sc2c(c1-c1ccc3nonc3c1)CCNC2	-6.91%
CCOc1ccc(CCNC(=O)c2cc3sccc3n2CCN2CCOCC2)cc1OCC	-11.7%
Cc1cc2c(s1)c1cnn(Cc3cc(F)cc(F)c3F)c(=O)c1n2C	9.37%
CN(C)CCNc1ncnc2ccc(-c3ccc4c(c3)OCO4)cc12	-16.7%
Cc1ccc(-c2ccc(=O)n(CC(=O)NCCc3cnc[nH]3)n2)cc1	3.85%
CC(C)CN1CCN(C(=O)COC(=O)c2ccc(S(C)(=O)=O)c([N+](=O)[O-])c2)CC1	0.134%
Cc1ccc(OCCn2c(CCNC(=O)c3ccc(C(F)(F)F)cc3)nc3ccccc32)cc1	-13%
COCCNc1nc(C)nc2c1nc(-c1ccccc1)n2CCN(C)C	-8.07%
COc1ccc(C2=Nn3c(nnc3-c3ccccc3Cl)SC2)cc1O[C@H]1CCOC1	9.5%
Nc1nc(NCc2ccc(-c3cccnc3)cc2)c2ccccc2n1	7.07%
Cc1c[nH]c2nccc(Oc3c(F)cc(Nc4cc(Cl)nc(N)n4)cc3F)c12	10.3%
COc1ccc(-c2nnc3n2N=C(c2ccccc2OC)CS3)cc1OC	2.89%
Cc1cn([C@H]2C[C@H](N[S+](=O)([O-])Cc3ccccc3)[C@@H](CO)O2)c(=O)[nH]c1=O	2.13%
COc1cccc(C2c3c(ncn(-c4ccccc4)c3=N)Oc3ccc4ccccc4c32)c1OC (centres undefined)	-8.12%

Source: PubChem BioAssay (NCATS)
